# Data: PubChem BioAssay AID1850 (Southern Research Specialized Biocontainment Screening …, 2009)
# Several values for one entry are separate records, joined by “and”; a condition that tells them apart may be missing. Identical values can stand only once. About 1,000 (0.32%) of roughly 310,000 compounds were called active. Only a sample is shown. Potency and affinity values are given separately. A number with no mark means an inactive call. How the calls were made is not given here.
# Assay: PhoP regulon inhibitors, Salmonella typhi PhoP promoter GFP reporter, confirmatory (AID 1850);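 further: 0% = induced wells with vehicle and 100% = uninduced wells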
# Conditions: fluorescence, 4 h, at 50 µM, stronger effect = higher value
row,Compound,inhibition
1,CCOc1ccc(Oc2cc(N)cc([N+](=O)[O-])c2)cc1,-14.2%
2,O=C(c1ccc(F)cc1F)N1CCN(c2n[nH]c(=O)[nH]c2=O)CC1,-2.71%
3,COC(=O)c1nnn(CC(=O)NC(=O)Nc2c(C)cccc2C)c1C(=O)OC,-3.97%
4,CCN(CC(=O)NCCc1ccc(Cl)cc1)Cc1nc2ccccc2c(=O)[nH]1,-9.11%
5,Cc1ccc(NC(=O)CN2C(=O)S/C(=C\c3ccc(OCC(=O)O)c(Br)c3)C2=O)cc1,-6.05%
6,CC1(C)OC(=O)C(=CNc2ncccn2)C(=O)O1,-4.83%
7,CCSc1nnc(NC(=O)CSc2ncccn2)s1,-1.89%
8,Cc1ccc(N2CC(NC(=O)C3CC3)CC2=O)cc1 (centres undefined),9.02%
9,Cn1c(N)c(C(=O)COC(=O)CN2C(=O)c3ccccc3C2=O)c(=O)n(C)c1=O,-5.68%
10,CCN1CCN(CCCNC(=O)CCCn2nc(C)c3sc4ccccc4c3c2=O)CC1,0.59%
11,Brc1ccccc1OCCNCc1ccccc1,11.4%
12,CCN(CC)CCOCCOc1ccc(Cl)c2ccccc12,1.79%
13,Clc1ccc(Cl)c(OCCCCNCc2ccccc2)c1,13.1%
14,Cc1cc(Br)ccc1OCCNCc1ccccc1,11.4%
15,CCOc1ccccc1OCCCNCc1ccccc1,-6.34%
16,COCCCNCCCOc1ccc(Cl)cc1Br,4.69%
17,COCCNCCCOc1ccc(Br)cc1Cl,5.48%
18,Cc1ccc(OCCOCCN(C)C)c(Cl)c1,2.62%
19,O=C(O)C1C2C=CC(C2)C1C(=O)NCCCN1CCCC1=O (centres undefined),-1.57%
20,Cn1c(Cn2c(=O)sc3ccccc32)nnc1SCC(=O)N1CCCC1,0.97%
21,NS(=O)(=O)c1ccc(NCCCn2ccnc2)c([N+](=O)[O-])c1,9.73%
22,Cc1ccc(NC(=O)CCC(=O)NNC(=S)Nc2ccc(F)cc2F)cc1C,-6.55%
23,O=C(CSC1=NC(=O)C(c2ccccc2)C(=O)N1)Nc1ccccc1Cl (centres undefined),7.4%
24,NCCc1nnc(SCC(=O)Nc2cccc(Cl)c2)o1,5.27%
25,CC(=O)NC1C(=O)N=C(SCC(=O)Nc2cccc(Cl)c2)NC1=O (centres undefined),11.8%

row,Compound,inhibition
1,NNC(=O)C(=O)Nc1ccc(Cl)c(Cl)c1,-4.15%
2,Cc1ccc(Cl)cc1NC(=O)CSC(N)=O,-1.36%
3,Cc1ccc(NC(=O)CSCC#N)cc1Cl,-2.58%
4,COc1cccc(NC(=O)CSC(N)=O)c1,-6.88%
5,O=C(CCC(=O)N1CCCC1)Nc1ccc(Cl)c(Cl)c1,-7.42%
6,O=C(CSc1ccccn1)N1CCCC(Nc2ccc(F)c(F)c2)C1 (centres undefined),-15.8%
7,CC(C)(C)OC(=O)NCc1ccc(CNC(=O)c2[nH]cnc2C(=O)N[C@@H](Cc2ccccc2)C(=O)OC(C)(C)C)cc1,-19.7%
8,COc1ccc(CCC(=O)NNC(=O)Nc2cccc(Cl)c2)cc1,-3.45%
9,Cc1cc(C(=O)Nc2cccnc2)no1,-7.65%
10,N#CCSc1nc(-c2ccccc2)c2cc(Cl)ccc2n1,-0.85%
11,COCCCn1c(=O)c2ccccc2n(Cc2cc(C(=O)OC)ccc2OC)c1=O,5.08%
12,CCOC(=O)CC1C(=O)NCCN1C(=O)c1cccc(OC)c1 (centres undefined),-7.55%
13,COCCn1nnnc1C(c1ccc(OC)c(OC)c1)N1CCN(c2nc3ccccc3s2)CC1 (centres undefined),-9.37%
14,COc1ccccc1N1CCN(S(=O)(=O)CCNC(=O)C2CCCCC2)CC1,-2.35%
15,CCOc1ccc(NC(=O)CSC(N)=O)cc1,-9.69%
16,N#CCSCC(=O)Nc1ccc(Cl)cc1,6.54%
17,O=C(N/N=C\c1ccc(O)c([N+](=O)[O-])c1)c1ccccc1-n1cccc1,-6.79%
18,COc1ccc(N(CN2C(=O)c3ccccc3C2=O)C(=O)COc2ccc(Cl)cc2Cl)cc1,-5.69%
19,CN(C)CCCN1c2ccccc2CCc2ccccc21,8.39% and 6.67%
20,CN(C)CCCN1c2ccccc2Sc2ccc(Cl)cc21,9.15%
21,CCNS(=O)(=O)c1ccc(NC(=O)c2ccc(Cn3cc(Br)cn3)o2)cc1,-4.21%
22,O=C(CCn1nc(-c2ccccc2)c2ccccc2c1=O)N1CCN(c2ccccc2)CC1,6.41%
23,CC1CCN(C(=O)Cn2cnc3c(cnn3C(C)(C)C)c2=O)CC1,-6.14%
24,Cc1nc(SCC(=O)c2ccccc2)[nH]c(=O)c1Oc1ccc(Cl)cc1,-6%
25,COc1ccc(C2CC(=O)c3c(ccc4ccccc34)N2)cc1OC (centres undefined),2.44%

row,Compound,inhibition
1,Cc1ncc(/C=C2\C(=O)Nc3ccccc32)[nH]1,-10.1%
2,Cc1cccc(NC(=O)CSc2nc(=O)n3ccccc3n2)c1C,4.11%
3,Fc1ccc(Nc2nnc(C(F)(F)F)s2)cc1,-1.74%
4,FC(F)(F)c1nnc(Nc2ccc(Cl)cc2)s1,13.5%
5,Cc1ccc(C(=O)N/C(N)=N/c2nc3ccccc3o2)cc1,-27.8%
6,O=C(COC(=O)c1ccco1)NC(c1ccccc1)c1ccccc1,-14.2%
7,CN(CC(=O)O)S(=O)(=O)c1ccc2c(c1)NC(=O)CC(=O)N2,12.4%
8,COc1ccccc1CN1C[C@@H]2C[C@@H](c3ccccc3C)N3CCC[C@@]23C1=O,-4.27%
9,COCCNc1nc(-c2cc(-c3ccccc3)on2)cc(C(C)C)n1,-5.87%
10,Cc1c(C(=O)Nc2c(N)nc(SCC(=O)NCC3CCCO3)[nH]c2=O)cccc1[N+](=O)[O-] (centres undefined),-5.44%
11,CCOC(=O)C1CCN(C(=S)NC2CC3C=CC2C3)CC1 (centres undefined),6.08%
12,COc1ccc(-n2nc(C)cc2N)cc1,4.84%
13,Cc1cccc(C(=O)NNC(=S)NC(=O)c2ccccc2)c1,18.6%
14,COc1ccc(C(=O)NNC(=S)NC(=O)c2ccc(OC)cc2)cc1,5.93%
15,Cc1cccc(C(=O)NC(=S)NNC(=O)c2cccs2)c1,-3.39%
16,COc1ccc(C(=O)NC(=S)NNC(=O)c2ccc(C)cc2)cc1,18.1%
17,COc1ccc(C(=O)NNC(=S)NC(=O)c2ccc(Cl)cc2)cc1,4.94%
18,O=C(NNC(=S)NC(=O)c1cccs1)c1ccc(O)cc1,-3.75%
19,Cc1ccc(CSc2nnc(-c3cccc(S(=O)(=O)N4CCOCC4)c3)n2CC(C)C)cc1,10.2%
20,CCOC(=O)[C@@H]1CCNC[C@@H]1c1ccccc1,-2.58%
21,CCC(C)Sc1nnc(NC(=O)c2ccco2)s1 (centres undefined),-2.84%
22,CC(C)(C)c1ccccc1N=Cc1ccc2ccccc2n1,-21.3%
23,Cc1onc(-c2ccc(Cl)cc2)c1-c1ccnn1S(=O)(=O)c1cccc(C(F)(F)F)c1,-8.24%
24,Cc1ccccc1NC(=S)N(Cc1cccnc1)Cc1ccccc1Cl,-8.27%
25,CCOC(=O)C1CCN(Cc2c(F)cccc2Cl)CC1,-1.3%

row,Compound,inhibition
1,COc1ccc(C(=O)C2CCCN(C(=O)c3ccc(F)cc3)C2)cc1OC (centres undefined),-6.1%
2,O=C(Nc1ccc(F)cc1)c1cccnc1,-6.59%
3,CCOC(=O)C1=C(C)Nc2nc3ccccc3n2C1c1ccccc1 (centres undefined),-6.62%
4,Cc1cccc(C2N=C(N)Nc3nc4ccccc4n32)c1 (centres undefined),1.47%
5,NC1=NC(c2ccc(Cl)cc2)n2c(nc3ccccc32)N1 (centres undefined),-5.56%
6,NC1=NC(c2ccccc2Cl)n2c(nc3ccccc32)N1 (centres undefined),4.77%
7,CCn1c2ccccc2c2cc(C3N=C(N)Nc4nc5ccccc5n43)ccc21 (centres undefined),6.06%
8,Cc1ccc(C2N=C(N)Nc3nc4ccccc4n32)cc1 (centres undefined),-13.9%
9,CCCCCOc1ccc(CSCCNC(=S)Nc2ccccc2)cc1,-18.1%
10,CC(C)CN(C(=O)COC(=O)CSc1ccccc1F)c1c(N)n(Cc2ccccc2)c(=O)[nH]c1=O,4.09%
11,COc1cc(C2/C(=C(\O)c3ccc4c(c3)CC(C)O4)C(=O)C(=O)N2CCN2CCOCC2)cc(OC)c1OC (centres undefined),-7.62%
12,CC(C)(C)NC(=O)/C(=C/c1ccccc1F)NC(=O)c1ccc([N+](=O)[O-])cc1,7.24%
13,CC(C)NC(=O)NC(=O)CN1C(=O)NC2(CCc3ccccc3C2)C1=O (centres undefined),-20.4%
14,C/C=C/C(=O)Nc1nnc(C2CCCCC2)s1,-12.4%
15,COC(=O)C1CCCCN1C(=O)c1ccc2oc(Cc3ccccc3)nc2c1 (centres undefined),-3.48%
16,COc1ccccc1CC(=O)NNS(=O)(=O)c1cccc([N+](=O)[O-])c1,-15.1%
17,c1ccc(C[C@H]2CNCCN2CCC23CC4CC(CC(C4)C2)C3)cc1,15.7%
18,Oc1ccc(C[C@H]2CNCCN2CC2CCCCC2)cc1,-0.4%
19,Oc1ccc(C[C@H]2CNCCN2CCC23CC4CC(CC(C4)C2)C3)cc1,-7.57%
20,CCCCN1CCNC[C@H]1Cc1ccc(O)cc1,0.57%
21,Oc1ccc(C[C@@H]2CNCCN2CC2CCCCC2)cc1,-6.54%
22,c1ccc(C[C@H]2CNCCN2CCCCC2CCCCC2)cc1,1.44%
23,Nc1ccccc1SCC(O)Cn1ccc2ccccc21 (centres undefined),0.67%
24,CN1CCN(CCC(=O)Nc2cccc(F)c2)CC1,-7.12%
